Shown are actives, neighbours in structure and some others; about 21% of the full set was active somewhere.
Pf growth 96h = P. falciparum growth inhibition at 96 hour, primary screen for plastid delayed-death inhibitors; 6.9% of 320,000 active; AID 504834; P. falciparum luciferase reporter growth, 96 h; Potency, µM (titrated, usually from 28.7 µM), for the others: at the top dose activity change, negative = inhibition, most hits filed as inhibitors; further: potency means the concentration at half of the fitted maximal effect; on the % scale 0 is the no-effect control and ±100 the full control effect
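Two-generation exposure (96 h) targets delayed-death phenotype. Reporter parasites carrying integrated firefly luciferase, in red cells at 2% hematocrit and 0.05% parasitemia final, kept at 37 C, 5% CO2; luminescence loss indicates inhibition.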
CHX counter = counter-screen hit for Shiga toxin inhibitors, cycloheximide. 12% of 300,000 active. AID 2314. max response, %. cell reporter, cycloheximide protein synthesis inhibition counterscreen; in the data active means max response mostly above about 13%, no sharp cut-off; inactive means mostly below about 14%; further: read at 38.3 µM for the half of the compounds with a filed dose; 0% is about no effect
NS1 inh = influenza NS1 inhibition. AID 2326. Potency, µM (top dose mostly 46.1 µM), without a hit: at the highest dose activity, positive = more growth. 0.4% of 270,000 active; calls by dose curve; further: potency means the concentration at half of the fitted maximal effect; actives are rising curves; nearly all actives have a fitted effect of over 50% in size
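A cell-based growth assay was used: compounds that relieve NS1-induced slow growth of budding yeast raise OD600. Assay medium was yeast nitrogen base with ammonium sulphate and -URA supplement, pH 6.0, with 2% galactose.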
SARS PLpro yeast = blocks SARS-CoV papain-like protease in a yeast assay. 0.19% of 330,000 active. S. cerevisiae expressing SARS-CoV PLpro, growth rescue. Potency, µM (top dose mostly 32.9 µM), without a hit: at the highest dose activity, positive = growth rescue, most hits filed as activators; calls by dose curve; further: potency means the concentration at half of the fitted maximal effect; 0% is about no effect; nearly all actives have a fitted effect of over 55% in size
Pf growth 48h = inhibits P. falciparum growth in the first generation, 48 h; P. falciparum luciferase growth in erythrocytes, 48 h; Potency, µM (titrated, usually from 28.7 µM), without a hit: at the highest dose activity change, negative = inhibition, usual class: inhibitors; 5.9% of 310,000 active; further: potency means the concentration at half of the fitted maximal effect; on the % scale 0 is the no-effect control and ±100 the full control effect
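Erythrocytes infected with P. falciparum carrying an integrated firefly luciferase reporter (2% hematocrit, 0.1% parasitemia final) were exposed to compounds in RPMI 1640 with 0.5% Albumax at 37 C, 5% CO2. Growth inhibition was scored as reduced luminescence.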
Shiga inhibitor = inhibitors of Shiga toxin in Vero cells; Vero cells, Shiga toxin protein synthesis inhibition reporter; inhibition, % at 38.7 µM; 9.2% of 290,000 active; AID 2315; in the data active means inhibition mostly above about 28%, no sharp cut-off; inactive means mostly below about 43%; further: 0% is about no effect
Active calls of the source: *; i = inactive; ? = inconclusive; / = no result given; ! = a repeat was not active. Unless noted, the call rests on the fitted dose curve; in most records, active means well fitted inhibition curve with a large enough effect; inconclusive means small, poorly fitted or top-dose-only effect, or another doubt; inactive means no such curve, though single readings can be large or run the other way.

SMILES	Pf growth 96h	CHX counter	NS1 inh	SARS PLpro yeast	Pf growth 48h	Shiga inhibitor
CCc1ccc(OCc2ccc(C(=O)OC)o2)cc1	-38%	67*	-8%	-2%	159%	154*
N#Cc1c(N2CCCC2)ccc(Br)c1Cl	44%	2	-3%	-1%	50%	1
N#Cc1c(N2C(=O)Nc3ccccc3N2O)sc2c1CCCC2	140%	-6	/	-7%	43%	-4
CCN(CC)S(=O)(=O)c1ccc(N2CCCC2)c(NC(=O)C2CCCCC2)c1	7%	-1	1%	-1%	2%	1
N#CCCN/N=C(/Cc1nc2ccccc2[nH]1)c1cccc(Cl)c1	/	43*	11%	6%	10µM*	99*
COC(=O)c1sc(NC(=O)Cc2cccs2)nc1C	?	33*	-10%	-6%	19%	70*
O=c1oc(-c2ccco2)nc2ccccc12	/	10	-117%	-1%	12%	-10
Cc1ccc(C(=O)c2c(NC(=O)CSc3nnc(N)s3)sc3c2CCCC3)cc1	5.2µM*	5	52%	-18%	12µM*	4
COc1ccc(NC2=CC(c3ccc(OC)c(OC)c3)N(c3ccc(OC)cc3)C2=O)cc1 (stereo not drawn)	?	5	8.9µM*	?	?	-9
COc1cccc(-c2cc(=O)c3cc(NC(=O)c4cccnc4)ccc3[nH]2)c1	/	4	/	/	/	i
CCCc1nc(SCC(=O)NCc2ccc3c(c2)OCO3)c2c(=O)n(C)c(=O)n(C)c2n1	/	/	-3%	/	/	/
CC(C)c1nc(C#N)c(NN)o1	18%	49*	1%	-2%	28%	116*
Cc1ccsc1C(=O)N1CCC(N2CCC(C(=O)NCC3CCCO3)CC2)CC1 (stereo not drawn)	38%	-2	2%	0%	4%	-29
O=C(Nc1ccc(-c2cn3c(n2)SCC3)cc1)c1ccco1	110%	40*	4%	-1%	62%	65*
O=C(NC(=S)N(CCO)Cc1ccccc1)c1ccc(S(=O)(=O)N2CCCC2)cc1	1%	-2	/	4%	-4%	-4
COc1ccccc1-c1nc2ccccc2c(=O)n1NC(=O)c1cccs1	-7%	12	1%	5%	7%	-14
CC(C)c1nc(CN(C)C(=O)N[C@H](C(=O)N[C@@H](Cc2ccccc2)C[C@H](O)[C@H](Cc2ccccc2)NC(=O)OCc2cncs2)C(C)C)cs1	/	-1	/	6%	/	-5
Clc1nnc(NN=C2CCCC2)c2ccccc12	-28%	-1	-4%	2%	35%	4
Cc1ccc(-c2nc(CN(C)Cc3ccc4nccnc4c3)c(C)o2)s1	-11%	1	-1%	-3%	12%	-15
COc1ccc(C(=O)Nc2ccc(N3CCN(C)CC3)cc2)cc1OC	?	30*	-5%	5%	100%	48*
CC1(C)N([O-])C2=C(CCCC2)[N+]1=O	-1%	11	9%	0%	6%	11
CC(=O)c1ccc(N2CCN(C(=O)c3ccc4c(=O)n(-c5ccccc5)c(=O)[nH]c4c3)CC2)cc1	?	-2	-17%	3%	10µM*	11
COc1ccccc1C(=O)NC1CC(C)(C)NC(C)(C)C1	?	-1	7%	-1%	12%	-9
CCCc1nc(SCc2ccccn2)c2c(=O)n(C)c(=O)n(C)c2n1	-14%	-3	-84%	2%	/	-1
CCCCn1c(=O)[nH]c(=O)c2c1nc(-c1ccc(OCCC)c(OCC)c1)n2CCOC	?	1	13%	-5%	9.3µM*	-7
SMILES	Pf growth 96h	CHX counter	NS1 inh	SARS PLpro yeast	Pf growth 48h	Shiga inhibitor
COc1ccc(Nc2ccnc(Nc3ccc(OC)cc3)n2)cc1	?	37*	6%	-3%	?	72*
Cc1ccc(C)c(SCC(=O)Nc2cc(S(=O)(=O)N3CCOCC3)ccc2C)c1	?	/	/	-1%	?	/
O=C(NC1CCCC1)c1cc2ccccc2o1	11%	40*	-15%	-1%	34%	56*
O=C(N/N=C/c1ccc2c(c1)OCO2)c1ccc(Br)o1	-6%	81*	-7%	2%	214%	139*
O=C(Nn1cc(C(=O)Nc2ccccc2F)c2ccccc2c1=O)c1cnccn1	?	-6	/	7%	4.1µM*	-6
Fc1cccc(CN(C2=NCCN2)c2c(Cl)cccc2Cl)c1	3%	/	/	/	12µM*	/
